Screening results from PubChem BioAssay.
Sampled rows, rich in hits. Any-hit rate of the full collection: about 2.9%.
HEK293 tox – cytotoxic in the GLP-1 receptor inverse agonist counter-screen | 410,000 compounds, 0.13% hits | HEK293 cAMP-luciferase reporter cells, luminescence, 24 h | Potency, µM (highest dose often 38.3 µM), usual class: inhibitors;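 further: loss of luciferase light is scored as toxicity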
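To flag toxic compounds, the library was rerun on cells for 24 hr at 37 deg C and 5% CO2. Viability-linked luminescence was captured 12 min after adding luciferase detection reagent.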
GLP-1R agonist – agonists of human GLP-1 receptor; AID 624172; Potency, µM (series often up to 45.6 µM), actives largely listed as activators; 380,000 compounds, 0.007% hits; HEK293 GLP-1R CRE-luciferase, luminescence, 4-6 h; cells express a hypersensitive GLP-1R form
LDHA block – blocks human lactate dehydrogenase A; purified LDHA, NADH/diaphorase-resazurin fluorescence; stronger effect = lower value; P00338; activity change, % (values are at about 110 or 230 µM); 480,000 compounds, 0.15% hits; in the data active means activity change below about -30%; inconclusive means mostly about -25% to -30%
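Human LDH5 (2 nM) was incubated with 0.06 mM NADH and 0.2 mM pyruvate for 5 min at room temperature in Tris pH 7.4. Remaining NADH was coupled through diaphorase/resazurin, and resorufin fluorescence was read at 0 and 20 min.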
ClpP mod – qHTS Assay for Activators of ClpP | purified B. subtilis ClpP, FRET peptide cleavage, 20 min | ATP-dependent Clp protease proteolytic subunit (Bacillus subtilis (strain 168)), P80244 | Potency, µM (doses to about 57.5 µM) | 340,000 compounds, 1.9% hits; active means well fitted falling curve with a large enough effect; inconclusive means small, poorly fitted or top-dose-only effect; inactive means no such curve, though single readings can be large or run the other way; further: the source files actives as falling curves though it sought activators and does not explain the sign; nearly all actives have a fitted effect of over 65% in size
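ClpP 10 microg/mL final, pH 8 Tris/KCl buffer with BSA, glycerol, Tween-20; compound pinned in; FRET-FV substrate; RT 20 min; Ex320/Em430; ΔFRET vs ADEP 5.8 microM, DMSO, no enzyme.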
p53 reactivator – restores transcriptional activity of mutant p53; H1299 p53-A138V BP100-luciferase reporter, luminescence, 24 h; Potency, µM (highest dose often 92.2 µM), usual class: activators; 320,000 compounds, 0.063% hits; AID 504706; further: nearly all actives have a fitted effect of over 45% in size
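p53-null H1299 cells stably carrying temperature-sensitive p53-A138V and a BP100-luciferase reporter were pinned with compounds (4-point, 1:5 series) and held 24 hrs at 37 deg C. Luminescence was read 10 min after detection reagent.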
GLP1R inv ag – acts as inverse agonist at human GLP-1 receptor; P43220; HEK293 GLP-1R CRE-luciferase, luminescence, 24 h; GLP-1R form is constitutively active; Potency, µM (series often up to 38.3 µM), usual class: inhibitors; 410,000 compounds, 1.6% hits; AID 624417; further: nearly all actives have a fitted effect of over 55% in size
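Using stably transfected HEK293 (constitutively active GLP-1R, cAMP-luciferase reporter), compounds were incubated 24 hr and luciferase measured by luminescence.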
Numbers stand for hits; n = inactive; u = inconclusive; x = no result shown; [ ] = another dose, or the depositor's remark. Unless noted, the call rests on the fitted dose curve; in most records, active means well fitted curve in the direction sought with a large enough effect; inconclusive means small, poorly fitted or top-dose-only effect, or another doubt; inactive means no such curve, though single readings can be large; an effect the other way counts as inactive or inconclusive.

SMILES	HEK293 tox	GLP-1R agonist	LDHA block	ClpP mod	p53 reactivator	GLP1R inv ag
O=C(Nc1cc(C(F)(F)F)ccc1Cl)C(NCc1ccccc1)c1ccccc1 (configuration not stated)	n	n	n	n	n	3.5µM
CCOC(=O)c1ccccc1NC(=O)/C=C/C(=O)O	n	n	n	n	n	n
O=C(CSc1nnc(-c2cccs2)n1-c1ccccc1)NCc1ccc2c(c1)OCO2	n	n	n	n	n	u
COC(=O)c1cc(C)sc1NC(=O)C1C2C=CC(CC2)C1C(=O)O (configuration not stated)	n	n	n	n	n	n
Cc1[nH]n(-c2ccccc2)c(=O)c1/C=N/NC(=O)c1cccc(F)c1	n	n	n	n	u	7.9µM
Cc1ccccc1NC(=O)c1sc2c(c1C)C(c1cccnc1)CC(=O)N2 (configuration not stated)	x	x	n	x	x	x
CSc1nc2sc3c(c2c(=O)n1-c1ccccc1C)CCCC3	n	x	n	n	x	4.5µM
Cc1ccccc1OCc1ccc(-c2nc(C#N)c(N3CCN(c4cccc(Cl)c4)CC3)o2)o1	n	x	n	n	x	n
Cc1ccc(-n2ncc3c(NCCc4ccccc4)ncnc32)cc1C	n	x	n	28.2µM	x	u
Cc1ccc(-c2nc3c(cnn3-c3ccccc3)c(=O)n2-c2cccc(Cl)c2)cc1	n	x	n	u	x	4.5µM
Cc1nc2ccc(Cl)cc2cc1C(=O)NCc1cccnc1-n1cccn1	x	x	n	x	x	x
Cc1cccc(OCCN2C(=O)C(=O)c3cccc(C)c32)c1	n	n	n	n	n	n
COc1cccc(-c2nc(CC(=O)O)cs2)c1OC	n	n	n	12.6µM	n	n
O=C(c1ccc(S(=O)(=O)N2CCOCC2)cc1)N(Cc1ccco1)C1CCS(=O)(=O)C1 (configuration not stated)	x	x	n	x	x	x
COc1ccc2c(c1)/C(=C\c1cccc(/C=C3/C(=O)Nc4ccc(OC)cc43)n1)C(=O)N2	2.2µM	n	n	n	x	u
CCN1CCc2c(sc(N)c2C(N)=O)C1	n	n	n	14µM	n	n
CC(C)C1C(c2ccccc2)NC(c2ccccc2)CC1(O)c1ccc(F)cc1 (configuration not stated)	u	n	n	n	n	10µM
O=C(NCCc1ccccc1)C(=O)c1c(-c2ccccc2)cc2ccccn12	n	n	n	n	n	n
COc1ccc(OC)c(/C=C/C(=O)N(C)CC(=O)Nc2ccc(C)cc2)c1	n	n	n	28µM	n	n
Cc1nc2nc(Cc3ccccc3)nn2c(C)c1Cl	n	n	n	n	n	n
COc1ccc(F)cc1S(=O)(=O)NCC(c1ccco1)S(=O)(=O)c1cccs1 (configuration not stated)	n	x	n	n	x	n
CCN(CC)CCCNC(=O)c1ccc(S(=O)(=O)Nc2ccc(C)c(C)c2)cc1	n	n	n	n	u	7.9µM
CCc1noc(C)c1C(=O)Nc1cc(C(F)(F)F)ccc1-n1cncn1	n	n	n	n	n	n
CC(=O)Nc1ccc(S(=O)(=O)N2CCC(C(=O)NCCC(=O)Nc3ccccc3)CC2)cc1	n	n	n	n	n	n
CCN1CCN(c2oc(-c3ccc([N+](=O)[O-])cc3)nc2C#N)CC1	n	n	n	x	n	n
SMILES	HEK293 tox	GLP-1R agonist	LDHA block	ClpP mod	p53 reactivator	GLP1R inv ag
Cc1sc2nc(C3CC3)nc(N3CCN(C(=O)c4ccc(Cl)cc4)CC3)c2c1C	n	n	n	n	n	8.91µM
CC1C(=O)N2CCCc3cc(S(=O)(=O)Nc4ccccc4C(N)=O)cc1c32 (configuration not stated)	n	n	n	31.6µM	n	n
O=C(CCCCCn1c(=O)[nH]c2ccccc2c1=O)N1CCN(c2ccc(Cl)cc2)CC1	n	x	n	u	x	n
O=C(c1ccccc1F)N1CCN(Cc2nc3sc4c(c3c(=O)[nH]2)CCCC4)CC1	n	n	n	x	n	n
CCOc1ccccc1Nc1sc(C(=O)c2ccccc2)c(N)c1C(=O)Nc1ccc(F)cc1	n	x	n	n	x	n
COc1ccc(-c2nc(CNS(=O)(=O)c3ccccc3)cs2)cc1	n	x	n	n	x	n
CCCSc1nc(-c2ccc(OC)cc2)cc(-c2ccccc2OC)c1C#N	n	x	n	n	x	n
COc1ccc2nc(-c3ccccc3)nc(C3CCCCC3)c2c1	n	n	n	u	n	n
CN1CCN(C(=O)Cn2c(-c3cccs3)cc3cc(Cl)ccc32)CC1	n	x	n	32µM	x	u
COc1ccc(Cl)cc1Nc1ncnc2sc(C)c(S(=O)(=O)N3CCC(C)CC3)c12	n	n	n	32µM	n	n
CCOC(=O)c1sc2nc(N3CCCC3)c3c(c2c1N)CC(C)(C)OC3	n	n	n	32µM	n	n
Cc1cccc(NC(=S)NCCc2ccccc2)n1	4µM	n	n	x	n	u
COc1ccc2[nH]c(=O)c(C(c3nnnn3C3CCCCC3)N3CCN(C)CC3)cc2c1 (configuration not stated)	n	n	n	31.6µM	n	n
Cc1ccc(-c2ccc(/C=N/N3C(=O)C4C5C=CC(C6CC56)C4C3=O)o2)c([N+](=O)[O-])c1 (configuration not stated)	n	n	n	n	n	3.5µM
COc1cc(C2C=C(c3cccs3)Nc3ncnn32)cc(OC)c1OC (configuration not stated)	n[7.66 µM]	n	n	x	n	n
O=C(CN(c1ccccc1Cl)S(=O)(=O)c1ccccc1)NC1CC2CCC1C2 (configuration not stated)	n	n	n	n	x	u
CCOC(=O)c1sc2nc(C(C)C)c3c(c2c1N)CC(C)(C)OC3	n	n	n	u	n	n
COc1ccc(C(=O)NCc2c(C)oc(C)c2C(=O)O)cc1	n	n	n	15.8µM	x	n
CCOc1ccc(-c2cc(C)n3nc(C(N)=O)cc3n2)cc1	n	n	n	16µM	n	n
Brc1ccc(-c2cn3c(n2)CCc2ccc4cccnc4c2-3)cc1	n	n	n	28µM	n	n
COC(=O)Cn1c(=NC(=O)c2sc3ccccc3c2Cl)sc2cc(S(N)(=O)=O)ccc21	n	n	n	14µM	n	n
COc1ccc(C2=C(C)C(=NCCCN3CCN(c4cc(Cl)ccc4C)CC3)NS2(=O)=O)cc1	n	x	n	n	x	8.9µM
COc1ccccc1-n1c(SCC(=O)N(C)C2CCS(=O)(=O)C2)nc2ccccc2c1=O (configuration not stated)	n	n	n	n	n	n
COc1ccccc1CNc1nc(Nc2ccccc2OC)c2sccc2n1	n	n	n	n	x	n
COc1ccc(NS(=O)(=O)c2cccc(C(=O)NN=Cc3ccc(OC)c(O)c3)c2)cc1	n	n	n	n	n	n
COc1cc(OC)c(C(=O)OCC(=O)N2CCOCC2)cc1OC	n	n	n	x	n	n
